Assay results published in PubChem BioAssay AID1240 (Sanford-Burnham Center for Chemical Genomics, 2008).
Out of some 50,000 compounds screened, about 800 (1.6%) showed an effect of 50% or more. This excerpt belongs to a sample that is enriched for strong results.

The compounds below were run against Bcl-2-like protein 10 (Homo sapiens) (UniProt Q9HD36) (assay: TR3 peptide-Bcl-B binding displacers, biochemical primary FP assay, phenotype converters (AID 1240;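 further: 0% = Bcl-B with tracer peptide and DMSO and 100% = tracer peptide lacking Bcl-B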)). Settings: GST-Bcl-B / FITC-TR3 peptide fluorescence polarization; stronger effect = higher value; compound at 3.75 mg/L.
Chain of Bcl-2-like protein 10 (Homo sapiens) (Q9HD36 whole entry, looked up): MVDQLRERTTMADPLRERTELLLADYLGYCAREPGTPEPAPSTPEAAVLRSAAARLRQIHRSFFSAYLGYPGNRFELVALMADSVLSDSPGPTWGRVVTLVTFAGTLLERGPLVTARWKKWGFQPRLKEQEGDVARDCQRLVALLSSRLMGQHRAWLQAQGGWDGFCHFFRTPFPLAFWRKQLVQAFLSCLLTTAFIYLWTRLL

SMILES	displacement
COc1ccc(Br)cc1/C=C/C(=O)Nc1cccc(-c2nc3ncccc3o2)c1C	95.3%
COc1cc(/C=C2\C(=O)NC(=O)N(c3ccc(C)cc3)C2=O)ccc1OCc1ccccc1	38.6%
NNC(=O)COc1ccc2c(c1Br)CCCC2	-25.1%
CN1C(=O)C(=Cc2ccc(-c3cccc(Cl)c3Cl)o2)C(=O)N(C)C1=O	4.6%
CC(=O)NC1=NC(=O)/C(=C\c2cccs2)S1	109%
Fc1ccc(-c2noc(-c3ccc(Cl)cc3)n2)cc1	-6.4%
COc1ccc(/C=C2/SC(N)=NC2=O)c(OC)c1	-3.2%
COc1ccc(C(=O)N2CCN(C3C4CC5CC(C4)CC3C5)CC2)cc1OC (centres undefined)	-6.5%
NNC(=O)CSc1nc2ccccc2n1Cc1ccccc1	-9.6%
Cc1ccc(OCC(=O)O/N=C(\N)Cc2ccc([N+](=O)[O-])cc2)c(C)c1	5.9%
C/C(NCc1ccccc1)=C(\C#N)C(=O)NCc1ccccc1	-2.4%
COc1ccc(CN=Cc2c(O)n(-c3ccc(Cl)cc3)c(=O)[nH]c2=O)cc1	-6.6%
CCOc1cc(C(=S)N2CCOCC2)ccc1OC(=O)c1cccc([N+](=O)[O-])c1	8.7%
Cc1ccc2nsnc2c1NC(=O)c1ccc(-c2cccc(Cl)c2)o1	1.4%
O=C1NC(=O)N(c2ccc(Cl)cc2)C(=O)/C1=C/c1ccc(F)cc1	8.2%
Brc1ccc(Nc2nc(-c3ccncc3)nc3ccccc23)cc1	44.4%
CC(=O)N(C)c1ccc(NC(=O)c2ccccc2[N+](=O)[O-])cc1	-4%
Cn1c(CNc2ccccc2)nc2ccccc21	-1.3%
Cc1[nH]n(-c2ccc([N+](=O)[O-])cc2)c(=O)c1C=NC1CCCCC1	-1.9%
O=C1c2ccccc2C(=O)C1(Nc1ccc(F)cc1)c1ccccc1	17.4%
CC(=NCCN1CCNCC1)C1=C(O)CC(C)(C)CC1=O	-4.3%
COc1ccccc1NC(=O)C1=C(C)NC(=S)NC1c1ccccc1OC (centres undefined)	6%
O=C(CCCN1C(=O)/C(=C\c2cccs2)SC1=S)Nc1nccs1	114%

SMILES	displacement
CN(C)/C=C1\C=C2C(=O)c3ccccc3N2C1=O	162%
COc1ccc(CN=Cc2c(O)n(-c3cccc(Cl)c3)c(=O)[nH]c2=O)cc1	81.4%
CN1CCN(c2c([N+](=O)[O-])c(=O)n(C)c3ccccc23)CC1	-4.8%
CC(C)(C)c1csc(N/N=C/c2ccccn2)n1	-6.6%
N#C/C(=C\c1cccc(F)c1)c1nc(-c2ccc([N+](=O)[O-])cc2)cs1	8.5%
C=CCN1C(=O)/C(=C/c2cc(C)n(-c3ccc(C(=O)OC)cc3)c2C)SC1=S	109%
N#Cc1c(NCc2ccccc2)ncc2c1Nc1ccccc1C2	112%
COC(=O)C1=C(C)N(c2cc(C)cc(C)c2)/C(=C\c2sccc2C)C1=O	27%
CCc1ccc(S(=O)(=O)Nc2ccccc2OC)cc1	13.8%
CCOc1ccc(C(=O)Nc2cc(OC)ccc2OC)cc1Br	-9%
C=CCOc1ccc(Cl)cc1/C=C1/C(=N)N2N=C(CCC)SC2=NC1=O	-25.3%
CCOc1ccc(C=C2C(=O)NC(=O)NC2=O)cc1OCC	14.1%
CCOC(=O)C1=C(O)/C(=C/c2ccc(O)cc2)SC1=Nc1ccc(Cl)cc1	104%
COC(=O)C1=C(C)N(c2ccccc2F)C(=O)/C1=C\c1ccc(F)cc1	2.3%
CCOc1cc(C=C2C(=O)NC(=O)NC2=O)ccc1OCc1c(C)no[n+]1[O-]	108%
COc1ccccc1C/C(N)=N/OC(=O)c1ccc(I)cc1	10.8%
O=C(COc1ccc2ccccc2c1)NCC1CCCO1 (centres undefined)	12.6%
CC1=C(C(=O)OC(C)C)C(c2ccc(Cl)c(Cl)c2)N2C(=O)CCSC2=N1 (centres undefined)	15.3%
Cc1cccc(NC(=O)CN(c2ccc(C(C)C)cc2)S(=O)(=O)c2ccccc2)c1	2.4%
CN1CCN(C(=O)CCN2C(=O)/C(=C/c3cccs3)SC2=S)CC1	0.2%
Cc1cc(C=C2C(=O)c3ccccc3C2=O)c(C)n1-c1ccc(N2CCOCC2)cc1	0.7%
O=C(COc1ccccc1[N+](=O)[O-])Nc1ccc2oc(-c3cccc4ccccc34)nc2c1	56.9%
CCOc1cccc(-c2cc(C(=O)N3CCc4ccccc43)c3ccccc3n2)c1	110%

SMILES	displacement
Cc1ccc(/C=N/N=C/c2ccc(C)cc2)cc1	2.2%
CCc1ccccc1NC(=O)/C(C#N)=C/c1cn(CC(=O)Nc2ccccc2)c2ccccc12	-26.1%
O=C(/C=C/c1ccc(-c2cc(Cl)ccc2Cl)o1)c1ccco1	126%
CCOC(=O)C1=C(O)/C(=C/c2cccc([N+](=O)[O-])c2)N=C1C	129%
N#Cc1c(-c2ccc(F)cc2)c(C#N)c2nc3ccccc3n2c1N	-8%
O=C1OC(c2ccc(F)cc2)=N/C1=C\c1ccc(Cl)cc1	4.3%
COc1ccc(C2=NN(C(=O)CCC(=O)O)C(c3ccccc3F)C2)cc1 (centres undefined)	12.3%
Cc1sc2nc(SCC(=O)NCCO)n(-c3ccccc3)c(=O)c2c1C	1.9%
COC(=O)C1=C(C)N(c2ccccc2)/C(=C\c2ccc(OCC(=O)Nc3ccccc3OC)cc2)C1=O	55.5%
O=C(CN1C(=O)/C(=C/c2ccc(Br)cc2)SC1=S)Nc1ncc(Cc2cccc([N+](=O)[O-])c2)s1	17.9%
O=C(Nc1ccc(Cl)c(-c2nc3ccccc3o2)c1)c1cccc(F)c1	-5.1%
O=C(Oc1ccccc1C(=S)N1CCOCC1)c1cccc([N+](=O)[O-])c1	10.7%
C=COCCNC(=O)C(=O)Nc1ccc(F)cc1	5%
Cn1nnnc1SCc1ccc(F)cc1	-4%
CCOc1ccc(NC(=O)CC2S/C(=N\N=C\c3ccc(O)c(OC)c3)NC2=O)cc1 (centres undefined)	9.6%
COc1ccc(C2CC(C(F)(F)F)n3ncc(C(=O)Nc4ccc(F)cc4F)c3N2)cc1OC (centres undefined)	-1.7%
COc1cc(/C=N/NC(=O)/C(=C\C=C\c2ccccc2)NC(=O)c2ccccc2)cc(OC)c1O	-2.3%
CCN1CCN(CC(O)CN2CCn3c4c(c5cc(C)ccc53)CCCC42)CC1 (centres undefined)	24.7%
O=c1c2ccccc2nc(SCc2ccccc2)n1Cc1ccccc1	-0.7%
COc1cc(C2/C(=C(\O)c3ccc(F)cc3)C(=O)C(=O)N2c2nncs2)ccc1O (centres undefined)	8.3%
Cc1cc(C=C2C(=O)c3ccccc3C2=O)c(C)n1-c1ccc(Cl)cc1	100%
CCCC1CCc2nc3ccccc3c(C(=O)O)c2C1 (centres undefined)	-10.4%
CC(=O)/C=C/c1ccc(-c2cccc([N+](=O)[O-])c2)o1	-5.2%
